Measurements reported in PubChem BioAssay (NCI).
Compounds without any hit were thinned out: in the full panel of roughly 79,000, 15% have a hit. Activity calls are given as the source filed them. Cut-off read from the data, not from the text of the source: active = growth inhibition above about 70%; inactive = the rest.

Tests used:
[1] = NCI Yeast Anticancer Drug Screen. Data for the rad50 strain (AID 155);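 note: 0% = growth of vehicle-only cultures of the same strain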; conditions: S. cerevisiae rad50 strain growth inhibition; at 50.0 µM; hits give high values
How it was run: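 Compounds were tested on a yeast strain with an engineered DNA damage repair alteration; the reported value is growth inhibition normalised to vehicle treatment.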

[2] = NCI Yeast Anticancer Drug Screen. Data for the mec2-1 strain (AID 157); conditions: S. cerevisiae mec2-1 strain, at 50.0 µM, hits give high values
How it was run: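 Test agents were screened against the mec2-1 yeast strain, with defined DNA repair or cell cycle alteration. Growth was scored as inhibition against vehicle-only controls.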

[3] = NCI Yeast Anticancer Drug Screen. Data for the sgs1 mgt1 strain (AID 161);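 note: 0% = growth of cultures given vehicle only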; conditions: S. cerevisiae sgs1 mgt1 strain, at 50.0 µM, hits give high values
How it was run: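 Mutant yeast exposed to compound; growth scored against vehicle-only wells.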

[4] = NCI Yeast Anticancer Drug Screen. Data for the cln2 rad14 strain (AID 165);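 note: 0% = growth equal to vehicle treated cultures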; conditions: S. cerevisiae cln2 rad14 strain, at 50.0 µM, hits give high values
How it was run: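 Growth of compound-exposed yeast (cln2 rad14 genotype) measured and expressed as inhibition relative to vehicle.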

[5] = NCI Yeast Anticancer Drug Screen. Data for the bub3 strain (AID 167); conditions: S. cerevisiae bub3 mutant strain, at 50.0 µM, hits give high values
How it was run: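 Growth of a checkpoint-deficient yeast mutant is measured after compound exposure. Values represent inhibition relative to vehicle.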

[6] = NCI Yeast Anticancer Drug Screen. Data for the mlh1 rad18 strain (AID 175); conditions: S. cerevisiae mlh1 rad18 strain growth inhibition; at 50.0 µM; hits give high values
How it was run: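 In this whole-cell yeast screen, a strain with altered DNA damage repair is challenged with compound, and its growth is measured against matched vehicle-treated controls.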

Measured: growth inhibition

O=c1cc(NCc2cccc([N+](=O)[O-])c2)[nH]c(=O)[nH]1
inactive: [1] 0.1% | [2] 8.2% | [3] 5.05% | [4] -12.6% | [5] -5.5% | [6] 6.6%

COc1ccc(CCn2nccc2C)cc1
inactive: [1] -60.9% | [2] -4% | [3] -4.3% | [4] -17.9% | [5] -9.4% | [6] -18.4%

CCC(=O)NCCO
inactive: [1] -26.9% | [2] -17.7% | [3] -5.65% | [4] -103% | [5] -9% | [6] -5.25%

N#CCCCO
inactive: [1] -1.25% | [2] 11.6% | [3] 7.45% | [4] -4.55% | [5] 0.3% | [6] -11.8%

CC(=O)OC1C(COC(=O)c2ccccc2)OC(Nc2ncc(-c3ccc(Br)cc3)s2)C(OC(=O)c2ccccc2)C1OC(=O)c1ccccc1 (stereo not drawn)
inactive: [1] 1.05% | [2] 15.4% | [3] -5.9% | [4] 31.9% | [5] -3.55% | [6] -39.9%

CC(=O)NC(CCCNC(=O)N(C)N=O)C(=O)NCc1ccccc1 (stereo not drawn)
inactive: [1] -35% | [2] -26.9% | [3] -15.6% | [4] 6.9% | [5] -21.2% | [6] -13.3%

O=C(COc1cccc(Cl)c1)Nc1ccc(Cl)cc1
inactive: [1] -0.5% | [2] -26.7% | [3] -18.9% | [4] -13.8% | [5] 17.4% | [6] 4.3%

Nc1c(Br)cc(Br)c(C(=O)O)c1Br
inactive: [1] 6.35% | [2] -16.1% | [3] 10.8% | [4] 2.8% | [5] -15.2% | [6] -1.75%

Cc1cc(O)c(C)c(C)c1C
inactive: [1] -1.05% | [2] -6.55% | [3] 4.5% | [4] 2.1% | [5] -9.85% | [6] 12.1%

CC1(C)CC(=O)C2=C(C1)NC1=C(C2)C(=O)CC(C)(C)C1
inactive: [1] -15.4% | [2] -5.7% | [3] -22.4% | [4] 19.9% | [5] 7.6% | [6] 12.8%

COC1=CC(=O)C(=O)C=C1C(C)(C)C
inactive: [1] 49.2% | [2] 40.3% | [3] 48.8% | [4] 2.45% | [5] 49.4% | [6] 9.55%

C/C(CCn1[nH]c(=O)ccc1=O)=N\OCCCc1ccccc1
inactive: [1] 2.7% | [2] -27.6% | [3] 11.7% | [4] 16.3% | [5] -3% | [6] 11.5%

OB(O)c1cccc(B(O)O)c1
inactive: [1] -4.2% | [2] -28.7% | [3] -3% | [4] -7.45% | [5] -21.9% | [6] -10.1%

CCCCCCCCCCCCCCCCCC(=O)OCC1OC(OC2(OC(=O)CCCCCCCCCCCCCCCCC)OC(COC(=O)CCCCCCCCCCCCCCCCC)C(OC(=O)CCCCCCCCCCCCCCCCC)C2OC(=O)CCCCCCCCCCCCCCCCC)C(OC(=O)CCCCCCCCCCCCCCCCC)C(OC(=O)CCCCCCCCCCCCCCCCC)C1OC(=O)CCCCCCCCCCCCCCCCC (stereo not drawn)
inactive: [1] 17.2% | [2] 6% | [3] 25.4% | [4] -2.75% | [5] 17.9% | [6] 23.8%

O=C1CCC2(c3ccc(Cl)cc3)SCCN12 (stereo not drawn)
inactive: [1] 5.8% | [2] -20.5% | [3] -6.85% | [4] 2.75% | [5] 31.8% | [6] -0.15%

O=C(NNS(=O)(=O)c1ccccc1)c1cccc([N+](=O)[O-])c1
inactive: [1] -0.95% | [2] -18.8% | [3] 7.25% | [4] 8.2% | [5] 5% | [6] -11.4%

C=C1C(=C)C2C=CC1C1C3C(c4ccccn4)=NN=C(c4ccccn4)C3C21 (stereo not drawn)
active: [4] 74.5%
inactive: [1] 54.4% | [2] 66.2% | [3] 68.8% | [5] 66.6% | [6] 62.5%

O=C(Nc1ccc(Cl)cc1[N+](=O)[O-])N1CCN(c2ccccc2)CC1
inactive: [1] -8.35% | [2] 21.9% | [3] 29.4% | [4] -10.3% | [5] 44.3% | [6] 28.1%

O=C(NCCN1CCCCC1)C(O)(C1CCCCC1)C1CCCCC1
inactive: [1] -6.85% | [2] 7.65% | [3] 12.2% | [4] 19.2% | [5] 9.75% | [6] 3.9%

O=C(O)CCC(=O)c1ccc(O)cc1
inactive: [1] -0.2% | [2] -27% | [3] -7.1% | [4] -14.7% | [5] -14% | [6] 13.6%

CN(C)C(=O)C(NCCO)c1ccccc1 (stereo not drawn)
inactive: [1] -12.6% | [2] -20.4% | [3] -11.2% | [4] -27.8% | [5] 14% | [6] 0.3%

CCCNc1nc(Cl)nc2c1cnn2C
inactive: [1] 7.6% | [2] -8.4% | [3] 9.5% | [4] 1.25% | [5] 14.4% | [6] 6.95%

C#CCCOC(=O)c1ccccc1OC(C)=O
inactive: [1] -0.8% | [2] -9.55% | [3] -2.3% | [4] 11.5% | [5] 7.15% | [6] 5.15%

Cc1c([N+](=O)[O-])ccc2c1C(=O)c1ccccc1C2=O
inactive: [1] -41.6% | [2] -0.35% | [3] -39.9% | [4] 2.7% | [5] -5.7% | [6] 39.5%

CCOC(=O)Cn1c(=O)c2nc(SC)sc2n(-c2ccccc2)c1=O
inactive: [1] -19.9% | [2] 10.8% | [3] -37.1% | [4] 6.9% | [5] -1.45% | [6] 9.4%

CC(C)(C)NCC(O)c1ccc(O)c(CO)n1 (stereo not drawn)
inactive: [1] 1.3% | [2] -8.05% | [3] -19.4% | [4] 9.05% | [5] -8.9% | [6] -3.3%

CC(C)=CCC/C(C)=C/Cn1c(=O)cc[nH]c1=O
inactive: [1] 10.7% | [2] -6.9% | [3] -15.8% | [4] -107% | [5] 2.15% | [6] -0.1%

CSC(=O)Oc1ccc([N+](=O)[O-])cc1
inactive: [1] 6.25% | [2] 1.55% | [3] -6.7% | [4] -38.3% | [5] 12.5% | [6] -2.9%

O=C(O)C1CCC2CCCC21 (stereo not drawn)
inactive: [1] -25.2% | [2] -7.3% | [3] 8.95% | [4] -10.9% | [5] -18% | [6] 15.5%

COc1cccc(NC(=O)NCCN(C)c2ccccc2)c1
inactive: [1] -5.7% | [2] 38.5% | [3] 21.1% | [4] -17.2% | [5] 23.1% | [6] 27.2%

C[C@@]1(CO)O[C@H]1CCC#C[Si](C)(C)C
inactive: [1] -20.9% | [2] -32.4% | [3] -20.2% | [4] 6.7% | [5] -14.2% | [6] 1.05%

CCCC1c2c(cc(=O)[nH]c2O)C(=O)N1Cc1ccccc1 (stereo not drawn)
inactive: [1] -10.2% | [2] -16.5% | [3] -14.4% | [4] 17.8% | [5] -17.6% | [6] -0.9%

O=C(C(=Cc1ccc(F)cc1)C(=O)c1ccccc1)c1ccccc1
inactive: [1] 1.75% | [2] 6.2% | [3] -12% | [4] 5.95% | [5] 3.35% | [6] 26.6%

c1ccc(C2CCN3c4ccc5ccccc5c4NCC23)cc1 (stereo not drawn)
active: [5] 88.8%
inactive: [1] 36% | [2] 68% | [3] 45.6% | [4] 14.5% | [6] 67.3%

CC(=O)NCCCCCC(=O)N(C)C
inactive: [1] -32.6% | [2] -8.45% | [3] -16.8% | [4] -17.6% | [5] -3.3% | [6] -5.35%

CC1OC(OC2C(O)CC(OC3C(O)CC(OC4CCC5(C)C(CCC6C5CCC5(C)C(C7=CC(=O)OC7)CCC65O)C4)OC3C)OC2C)CC(O)C1O (stereo not drawn)
inactive: [1] 7.6% | [2] 2.4% | [3] -17.5% | [4] 16.8% | [5] 6.65% | [6] 27.2%

C1=C/CCC2OC2CC/C=C/CC/1 (stereo not drawn)
inactive: [1] -9.8% | [2] -55.2% | [3] -24.8% | [4] 11.8% | [5] -29.2% | [6] -4.2%

O=[N+]([O-])c1ccc(N=Cc2ccccc2)cc1
inactive: [1] 1.95% | [2] -30.6% | [3] 12.9% | [4] 3.75% | [5] 16.5% | [6] 5.8%
